# Results taken from PubChem BioAssay AID504873 (The Scripps Research Institute Molecular Screening Center, 2011).
# Entries with a potency or affinity are not part of this list. Calls of active or inactive are those of the source. How the calls were made is not given here.
# Target: Sphingosine 1-phosphate receptor 2 (Homo sapiens) (UniProt O95136)
# Assay: activation of human S1P2 receptor – cell-based, fluorescence, set 2, counter-screen for S1P4 agonist project, late-stage follow-up (AID 504873)
# Conditions: S1P2-expressing cells, agonist fluorescence read-out; series mostly up to 25 µM
# Sequence of Sphingosine 1-phosphate receptor 2 (Homo sapiens) (O95136 whole entry, looked up): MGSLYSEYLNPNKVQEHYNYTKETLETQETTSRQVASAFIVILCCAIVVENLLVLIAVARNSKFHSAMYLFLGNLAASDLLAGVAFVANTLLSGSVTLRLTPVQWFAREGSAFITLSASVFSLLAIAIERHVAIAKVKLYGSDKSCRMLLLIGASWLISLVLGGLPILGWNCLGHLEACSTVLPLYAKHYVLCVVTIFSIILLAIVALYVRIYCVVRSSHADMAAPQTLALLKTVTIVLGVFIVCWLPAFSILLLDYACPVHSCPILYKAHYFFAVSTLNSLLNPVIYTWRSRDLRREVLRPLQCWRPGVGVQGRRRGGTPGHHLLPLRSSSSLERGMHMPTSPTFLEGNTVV
structure (smiles),measurement,value
CC/N=C1/SC(=Cc2cc(C)n(Cc3ccccc3OC)c2C)C(=O)N1CC,outcome,inactive
